# Source: PubChem (National Center for Advancing Translational Sciences (NCATS))
# In the library only some 0.74% were active in any assay of this set; here they are far more common.
# GRP78 ERSR act = ER stress response induction in glioma; Potency, µM, inactives show top-dose activation, hits mostly activators; hit rate 0.02% among 420,000; U87-MG GRP78 promoter luciferase reporter, 16 h; further: potency means the concentration at half of the fitted maximal effect; series mostly up to about 76 µM; % of control where 0% means no effect; nearly all actives have a fitted effect of over 35% in size
#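 ERSR induction read as luciferase luminescence (Bright-Glo, 10 min at room temperature) in stably transfected human U87-MG glioma cells exposed to compounds for 16 h, using GRP78 as sensor.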
# Vif-A3F inh = blocks the Vif interaction with APOBEC3F. HeLa A3F-eYFP + Vif (tagged APOBEC3F with the HIV-1 protein that degrades it), YFP fluorescence increase. Potency, µM (top dose mostly 46.1 µM), inactives show at the top dose activity, negative = active. hit rate 0.2% among 390,000; further: potency means the concentration at half of the fitted maximal effect; % of control where 0% means no effect; nearly all actives have a fitted effect of over 65% in size
#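 HeLa cells stably expressing Vif plus C-terminally eYFP-tagged A3F were seeded, incubated overnight at 37 deg C, dosed with compound, incubated overnight again at 37 deg C. Yellow fluorescence (Ex 488/Em 500-530) reported blocked Vif-mediated A3F-eYFP degradation.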
# PINK1 expr mod = PINK1 expression modulation | hit rate 0.2% among 410,000 | PINK1 immunofluorescence, high-content cytometry, 24 h | Potency, µM (highest dose often 76.6 µM), for inactives: at the top dose activation (PINK1 increase), usual class: activators; active means well fitted activation curve with a large enough effect; inconclusive means small, poorly fitted or top-dose-only effect; cell line not stated here; further: potency means the concentration at half of the fitted maximal effect; % of control where 0% means no effect; nearly all actives have a fitted effect of over 65% in size
#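 Decision-based qHTS: stable cells, 24 h exposure to five compound concentrations, CCCP as control. Fixed cells stained for PINK1 plus nuclear, mitochondrial and cell markers, cytometer read.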
# pAkt inh = blocks phosphorylation of Akt. activity change, % for hits at 50 µM. hit rate 0.32% among 360,000. Neuro2A IGF-stimulated pAkt S473 HTRF, 20 min; active compounds read low; in the data active means activity change below about -80%; inconclusive means mostly about -51% to -80%; further: on the % scale 0 is the no-effect control and ±100 the full control effect
#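 Single-point screen (50 µM final compound) in Neuro2A cells stimulated 20 min with 6 nM IGF at 37 deg C. After lysis, Ser473-phosphorylated Akt read by HTRF (ex 330 nm, em 615/665 nm) as the 665/615 ratio.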
# Vif-APOBEC3G blk = Vif-A3G binding inhibition; Q9HC16; HeLa A3G-eYFP + Vif (tagged APOBEC3G with the HIV-1 protein that degrades it), YFP fluorescence, overnight; Potency, µM (titrated, usually from 46.1 µM), for inactives: at the highest dose activity, negative = active, hits mostly inhibitors; hit rate 0.076% among 410,000; further: potency means the concentration at half of the fitted maximal effect; on the % scale 0 is the no-effect control and ±100 the full control effect; nearly all actives have a fitted effect of over 60% in size
# Target sequence (Q9HC16 whole entry, looked up): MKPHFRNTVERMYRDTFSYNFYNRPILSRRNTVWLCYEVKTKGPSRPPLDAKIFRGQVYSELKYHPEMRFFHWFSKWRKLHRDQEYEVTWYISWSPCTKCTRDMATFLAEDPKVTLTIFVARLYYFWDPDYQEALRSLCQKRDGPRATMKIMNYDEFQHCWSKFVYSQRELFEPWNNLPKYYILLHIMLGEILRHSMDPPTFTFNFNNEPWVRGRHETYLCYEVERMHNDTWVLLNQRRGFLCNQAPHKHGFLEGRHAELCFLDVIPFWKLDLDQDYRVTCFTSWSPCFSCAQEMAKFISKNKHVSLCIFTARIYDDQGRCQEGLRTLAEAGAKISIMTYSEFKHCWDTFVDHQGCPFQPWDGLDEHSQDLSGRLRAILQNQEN
#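 HeLa cells stably expressing Vif and C-terminally eYFP-tagged A3G, seeded overnight at 37 deg C, then exposed to compound by pintool overnight at 37 deg C. Rise in yellow fluorescence (Ex 488/Em 500-530, Acumen) marks blocked Vif-driven A3G degradation.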
# LDHA block = LDHA (human) enzyme inhibition; purified LDHA, NADH/diaphorase-resazurin fluorescence; active compounds read low; activity change, % (values are at about 110 or 230 µM); P00338; hit rate 0.15% among 480,000; in the data active means activity change below about -30%; inconclusive means mostly about -25% to -30%;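 further: plate controls were DMSO wells for no effect and wells without enzyme for full effect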
#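 Enzyme activity of human lactate dehydrogenase 5 (2 nM; 0.06 mM NADH, 0.2 mM pyruvate, 5 min, RT) is measured via a resazurin/diaphorase fluorescence readout of residual NADH.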
# * hit, by the source's call; i = inactive; ? = inconclusive; · = no result given; [ ] = another dose, or the depositor's remark. Unless noted, the call rests on the fitted dose curve; in most records, active means well fitted curve in the direction sought with a large enough effect; inconclusive means small, poorly fitted or top-dose-only effect, or another doubt; inactive means no such curve, though single readings can be large; an effect the other way counts as inactive or inconclusive.
SMILES,GRP78 ERSR act,Vif-A3F inh,PINK1 expr mod,pAkt inh,Vif-APOBEC3G blk,LDHA block
COc1cc(/C=C(\C#N)c2nc3ccc(C)cc3[nH]2)ccc1OC(C)C,0.2%,25.1µM*,19.4%,·,-31.7%,6.9
Cc1cccc(NC(=O)Cc2coc3ccc4ccccc4c23)n1,-4.5%,4.4%,11.2µM*,i,-20.5%,2.9
O=S(=O)(c1ccc(Cl)cc1)N1CCCc2ccccc21,3.7%,-4.2%,3.4%,i,-12.3%,-3.0
CCOC(=O)c1sc(NCCNc2nc(C)c(C(=O)OCC)s2)nc1C,0.3%,-13.8%,0.1%,-111.7%*,4.5%,-4.1
COc1ccc(/C(N)=C/C(=O)C(C)(C)C)cc1,7.8%,-1.8%,·,i,1.6%,-5.1
CCOC(=O)CSc1nnc([C@H](C)NC(=O)OC(C)(C)C)o1,-2.7%,1.1%,3.4%,-115.1%*,0.2%,-2.3
CC#CC[N+](C)(CC#CC)Cc1ccccc1,·,·,·,·,·,14.6
Cc1ccc(NC(=O)c2cc(S(=O)(=O)N(C)C)ccc2N2CCCC2)cc1F,31.6µM*,-25.4%,-2.7%,i,-10.7%,-9.6
CN1CCN(CCCNCc2cn(CCC#N)c3ccccc23)CC1,-11.8%,12.0%,-1.0%,i,-0.1%,-40.2*
Cc1cccc(-n2c(C)c(C)c3c2ncn2nc(-c4ccncc4)nc32)c1C,·,·,·,·,·,1.2
N#C/C(=C(/O)c1ccc2c(c1)OCO2)c1nc2cc(C(F)(F)F)ccc2s1,-2.0%,10.6%,14.1µM*,i,1.7%,-2.3
Cc1ccc2c(c1C)NC(=O)CC(c1ccccc1O)=N2,-4.2%,11.2µM*,1.1%,i,-3.8%,-6.8
O=C(Nc1cccc(Cl)c1Cl)c1ccc(-c2ccccc2)cc1,-1.7%,1.6%,11.2µM*,i,-12.9%,1.1
Cc1ccc(NCc2ccccc2C#N)c(F)c1,·,·,·,·,·,13.0
Oc1ccccc1Nc1nc2ccccc2n2nnnc12,·,·,17.2%,·,·,3.4
C=C(C)Cn1c(CCCNC(=O)CC)nc2ccccc21,-2.3%,7.1%,3.3%[38.3 µM],·,3.1%,0.5
O=S1(=O)Nc2c(ccc3cccnc23)-c2ccccc21,?,-0.9%,-8.3%[38.3 µM],i,7.08µM*,20.7
CCOC(=O)C(NC(=O)c1ccccc1)(Nc1cc(C)on1)C(F)(F)F (stereo not drawn),-2.9%,0.0%,-0.6%,-129.4%*,0.4%,-3.5
CSc1ccc(/C=N/Nc2ccc(Cl)cc2)cc1,·,·,·,·,·,9.1
O=C(CSc1ccc2c(c1)OCCCO2)Nc1ccccc1Oc1ccccc1,·,·,·,·,·,-6.0
O=C(O)c1ccc(Cl)c(S(=O)(=O)Nc2ccccc2C(=O)Nc2ccc(Cl)cc2)c1,2.4%,7.3%,-0.2%,i,?,-37.9*
CC(Oc1ccc(C(=O)/C=C/c2ccsc2)cc1)C(=O)O (stereo not drawn),·,·,·,·,·,5.3
Cc1cc(=O)oc2cc(OCC(=O)Nc3ccc(C(N)=O)cc3)ccc12,·,·,·,·,·,-0.4
Cc1cc(NC(=O)CCCC(=O)OCC(F)(F)C(F)F)cc(C)c1C(=O)O,-2.8%,·,1.0%,-112.0%*,0.5%,0.2
c1ccc(-c2nc(C34CC5CC(CC(C5)C3)C4)cs2)nc1,·,·,·,·,·,3.4
SMILES,GRP78 ERSR act,Vif-A3F inh,PINK1 expr mod,pAkt inh,Vif-APOBEC3G blk,LDHA block
CC(C)c1ccc(NC(=S)Nc2ccc(OC(F)(F)F)cc2)cc1,0.3%,17.7%,-0.5%,i,-3.9%,1.7
O=C(NC1CCCCC1)NC1CCN(CC(=O)N2CCOCC2)CC1,-5.9%,-6.9%,1.6%,-107.1%*,2.1%,-3.3
CCOCCn1c(N2CCN(Cc3ccc(Cl)c(Cl)c3)CC2)nc2c1c(=O)[nH]c(=O)n2C,·,·,·,·,·,5.0
Cc1ccc(C(C#N)c2ccc3c(C(F)(F)F)cc(C(F)(F)F)nc3n2)cc1 (stereo not drawn),-4.1%,2.3%,8.91µM*,i,-1.0%,0.0
O=c1c2ccccc2sn1-c1ccc(F)cc1,-8.0%,-3.2%,2.0%,i,-9.4%,-31.0*
CCN1CC(CN(C)S(=O)(=O)N(CC)CC)Oc2ccccc21 (stereo not drawn),·,·,·,·,·,12.8
COC(=O)C1=C(C)Nc2nc3ccccc3n2C1c1ccc(OC)cc1 (stereo not drawn),·,·,·,·,·,5.4
O=C(CCc1ncc(-c2ccc(Cl)cc2)o1)Nc1ccccc1O,·,·,·,·,·,-1.2
Cc1cc(C)nc(/N=C(\N)Nc2ccc(C(C)C)cc2)n1,-6.3%,-5.6%,39.8µM*,i,0.1%,1.4
CC(=O)c1coc2c1cc(O)c1ccccc12,11.8%,-8.8%,1.1%,i,-9.6%,28.7
CCOC(=O)c1cc2cc(C(=O)O)ccc2[nH]1,·,·,·,·,·,2.4
O=C(O)CCSCC(=O)Nc1c(C(=O)C2CC2)oc2ccccc12,-5.2%,-3.2%,-0.9%,-99.6%*,1.2%,-6.4
CCn1c(SCC(=O)c2c[nH]c3ccccc23)nnc1-c1cccs1,-2.3%,22.4µM*,12.7%,i,11.2µM*,-3.4
CCc1ccc(C2C(C#N)=C(N)SC(N)=C2C#N)s1,1.3%,22.4µM*,5.4%,i,?,8.1
Cc1ccccc1NC(=O)CSc1nc(N)c(C#N)c(-c2cccs2)c1C#N,-8.2%,-6.5%,?,-101.1%*,-10.0%,-5.6
Cc1cc(/C=C2\SC(=S)N(C)C2=O)c(C)n1-c1ccc(O)cc1,-14.6%,25.1µM*,?,i,?,0.2
CC(C)NC(=O)C(Sc1ccccc1)c1ccccc1 (stereo not drawn),-2.1%,-11.2%,-2.5%,i,0.1%,-0.9
CCOC(=O)N1CCN(S(=O)(=O)c2ccc(C(=O)Nc3sc4c(c3C(=O)OC)CCN(C)C4)cc2)CC1,-18.1%,?,-1.4%,i,?,-4.3
COc1ccccc1Nc1nc(-c2ccc3c(c2)CCC(=O)N3)cs1,·,·,·,·,·,-31.3*
O=C(CN1CCCCC1)NC(=O)NC1CCCC1,4.6%,9.9%,0.4%,i,0.7%,-7.6
CN(Cc1ccco1)C(=O)c1cc2cc(Br)ccc2[nH]1,·,·,·,·,·,-10.1
Cc1ccnc(SCc2cn3c(C)cc(C)nc3n2)n1,-0.3%,-1.3%,0.0%,i,4.5%,-0.1
N#Cc1ccc(COC(=O)c2ccc(CN3CCCC3=O)cc2)c(F)c1,·,·,·,·,·,0.6
Cc1[nH]n(-c2ccc([N+](=O)[O-])cc2)c(=O)c1C=NCCN1CCN(C(=O)c2ccc(Br)cc2)CC1,-1.0%,2.6%,-3.6%,-102.4%*,1.1%,1.4
COc1cccc(NC(=O)Nc2c(NC3CCCC3)c3ccccc3oc2=O)c1,·,·,·,·,·,-7.7
CCCCS/C(N)=N/N=C/c1ccccc1O,8.5%,-11.8%,-0.4%,-111.2%*,-1.4%,-2.6
